Data published in PubChem BioAssay AID1159580 (chemical genetic matrix, 2015).
Screen size: about 5,500 compounds; about 2,000 (36%) were called active. About 18% were inconclusive and are not listed. Cut-off read from the data, not from the text of the source: active = normalized growth mostly below about 0.91 (no sharp cut-off); inconclusive = no clear call, values can overlap the other calls; inactive = mostly above about 0.92. The list shows a part of the results.

Assay: chemical genetic growth profiling, strain panel (AID 1159580);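 note: tested at 20 µM; growth read once vehicle control cultures reached saturation at 30 °C; 1 = growth at the plate median or of vehicle wells; lower values mean less growth of the strain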
Conditions: growth OD

Measured: normalized growth

Cc1cn([C@H]2C[C@H](N=[N+]=[N-])[C@@H](CO)O2)c(=O)[nH]c1=O
inactive: S. cerevisiae deletion strains, locus YJR066W, strain TOR1, active compounds read low 0.932 | S. cerevisiae deletion strains, locus YKL009W, strain mrt4, active compounds read low 0.995 | S. cerevisiae deletion strains, locus YKL068W, active compounds read low 1.01 | S. cerevisiae deletion strains, locus YKL085W, strain MDH1 (second series), active compounds read low 1.01 | S. cerevisiae deletion strains, locus YKL085W, strain MDH1, active compounds read low 1.01 | S. cerevisiae deletion strains, locus YKL160W, strain elf1, active compounds read low 0.975 | S. cerevisiae deletion strains, locus YKL190W, strain CNB1, active compounds read low 1.01 | S. cerevisiae deletion strains, locus YKR001C, strain vps1, active compounds read low 1.02 | S. cerevisiae deletion strains, locus YKR026C, strain gcn3, active compounds read low 0.988 | S. cerevisiae deletion strains, locus YKR091W, strain srl3, active compounds read low 0.999 | S. cerevisiae deletion strains, locus YLL001W, strain dnm1, active compounds read low 0.978 | S. cerevisiae deletion strains, locus YLL026W, active compounds read low 0.996 | S. cerevisiae deletion strains, locus YLL041C, strain sdh2, active compounds read low 0.993 | S. cerevisiae deletion strains, locus YLR027C, strain aat2, active compounds read low 0.99 | S. cerevisiae deletion strains, locus YLR039C, strain RIC1, active compounds read low 0.989 | S. cerevisiae deletion strains, locus YLR058C, strain SHM2, active compounds read low 1.01 | S. cerevisiae deletion strains, locus YLR102C, strain apc9, active compounds read low 1.01 | S. cerevisiae deletion strains, locus YLR113W, strain HOG1, active compounds read low 0.936 | S. cerevisiae deletion strains, locus YLR221C, strain rsa3, active compounds read low 1.02 | S. cerevisiae deletion strains, locus YLR258W, strain gsy2, active compounds read low 0.97 | S. cerevisiae deletion strains, locus YLR262C, strain YPT6 (second series), active compounds read low 0.998 | S. cerevisiae deletion strains, locus YLR262C, strain YPT6, active compounds read low 1.01 | S. cerevisiae deletion strains, locus YLR268W, strain sec22, active compounds read low 1 | S. cerevisiae deletion strains, locus YLR320W, strain mms22, active compounds read low 0.981 | S. cerevisiae deletion strains, locus YLR330W, strain CHS5, active compounds read low 1 | S. cerevisiae deletion strains, locus YLR342W, strain FKS1 (second series), active compounds read low 0.991 | S. cerevisiae deletion strains, locus YLR342W, strain FKS1, active compounds read low 1.01 | S. cerevisiae deletion strains, locus YLR357W, strain rsc2, active compounds read low 0.935 | S. cerevisiae deletion strains, locus YLR370C, strain arc18, active compounds read low 0.98 | S. cerevisiae deletion strains, locus YLR371W, strain rom2, active compounds read low 1.01 | S. cerevisiae deletion strains, locus YLR384C, strain iki3, active compounds read low 1 | S. cerevisiae deletion strains, locus YLR418C, strain cdc73, active compounds read low 1.04 | S. cerevisiae deletion strains, locus YML016C, strain PPZ1, active compounds read low 1 | S. cerevisiae deletion strains, locus YML032C, strain rad52, active compounds read low 1.01 | S. cerevisiae deletion strains, locus YML120C, strain ndi1, active compounds read low 1.01 | S. cerevisiae deletion strains, locus YML124C, strain tub3, active compounds read low 1.01 | S. cerevisiae deletion strains, locus YMR058W, strain fet3, active compounds read low 1.02 | S. cerevisiae deletion strains, locus YMR078C, strain ctf18, active compounds read low 1 | S. cerevisiae deletion strains, locus YMR125W, strain sto1, active compounds read low 0.999 | S. cerevisiae deletion strains, locus YMR129W, active compounds read low 0.99 | S. cerevisiae deletion strains, locus YMR205C, strain PFK2, active compounds read low 0.975 | S. cerevisiae deletion strains, locus YMR223W, strain ubp8, active compounds read low 1 | S. cerevisiae deletion strains, locus YMR231W, strain pep5, active compounds read low 1 | S. cerevisiae deletion strains, locus YMR263W, strain SAP30, active compounds read low 1.01 | S. cerevisiae deletion strains, locus YMR307W, strain GAS1, active compounds read low 1.02 | S. cerevisiae deletion strains, locus YNL067W, strain RPL9B, active compounds read low 1.02 | S. cerevisiae deletion strains, locus YNL071W, strain lat1, active compounds read low 1.01 | S. cerevisiae deletion strains, locus YNL153C, strain GIM3, active compounds read low 1 | S. cerevisiae deletion strains, locus YNL183C, strain NPR1, active compounds read low 0.911 | S. cerevisiae deletion strains, locus YNL209W, strain ssb2, active compounds read low 0.994 | S. cerevisiae deletion strains, locus YNL233W, strain BNI4, active compounds read low 0.991 | S. cerevisiae deletion strains, locus YNL248C, strain rpa49, active compounds read low 0.981 | S. cerevisiae deletion strains, locus YNL250W, strain rad50, active compounds read low 1.02 | S. cerevisiae deletion strains, locus YNL271C, strain bni1, active compounds read low 1.02 | S. cerevisiae deletion strains, locus YNL298W, strain CLA4, active compounds read low 1.02 | S. cerevisiae deletion strains, locus YNL307C, strain MCK1, active compounds read low 1.01 | S. cerevisiae deletion strains, locus YNL322C, strain KRE1 (second series), active compounds read low 0.972 | S. cerevisiae deletion strains, locus YNL322C, strain KRE1, active compounds read low 1 | S. cerevisiae deletion strains, locus YNR049C, strain mso1, active compounds read low 0.996 | S. cerevisiae deletion strains, locus YNR052C, strain pop2, active compounds read low 1.01 | S. cerevisiae deletion strains, locus YOL006C, strain TOP1, active compounds read low 1 | S. cerevisiae deletion strains, locus YOL012C, strain htz1 1.05 | S. cerevisiae deletion strains, locus YOL147C, strain pex11, active compounds read low 1.01 | S. cerevisiae deletion strains, locus YOR001W, strain rrp6, active compounds read low 1.02 | S. cerevisiae deletion strains, locus YOR061W, strain CKA2, active compounds read low 1.01 | S. cerevisiae deletion strains, locus YOR069W, strain VPS5, active compounds read low 1.01 | S. cerevisiae deletion strains, locus YOR070C, strain gyp1, active compounds read low 0.998 | S. cerevisiae deletion strains, locus YOR080W, strain dia2, active compounds read low 0.999 | S. cerevisiae deletion strains, locus YOR083W, strain WHI5, active compounds read low 0.946 | S. cerevisiae deletion strains, locus YOR106W, strain vam3, active compounds read low 0.999 | S. cerevisiae deletion strains, locus YOR136W, strain idh2, active compounds read low 1.02 | S. cerevisiae deletion strains, locus YOR144C, strain elg1, active compounds read low 1.01 | S. cerevisiae deletion strains, locus YOR184W, strain ser1, active compounds read low 1.01 | S. cerevisiae deletion strains, locus YOR231W, strain MKK1, active compounds read low 0.982 | S. cerevisiae deletion strains, locus YOR265W, strain rbl2, active compounds read low 1.01 | S. cerevisiae deletion strains, locus YOR270C, strain vph1, active compounds read low 1.06 | S. cerevisiae deletion strains, locus YOR290C, strain snf2, active compounds read low 0.993 | S. cerevisiae deletion strains, locus YOR316C, strain cot1, active compounds read low 1.01 | S. cerevisiae deletion strains, locus YPL051W, strain arl3, active compounds read low 0.985 | S. cerevisiae deletion strains, locus YPL055C, strain LGE1, active compounds read low 1.03 | S. cerevisiae deletion strains, locus YPL078C, strain atp4, active compounds read low 0.99 | S. cerevisiae deletion strains, locus YPL106C, strain sse1, active compounds read low 0.94 | S. cerevisiae deletion strains, locus YPL240C, strain hsp82, active compounds read low 0.994 | S. cerevisiae deletion strains, locus YPL241C, strain CIN2, active compounds read low 1 | S. cerevisiae deletion strains, locus YPL256C, strain CLN2, active compounds read low 0.942 | S. cerevisiae deletion strains, locus YPR119W, strain clb2, active compounds read low 1.01 | S. cerevisiae deletion strains, locus YPR141C, strain kar3, active compounds read low 1.01 | S. cerevisiae deletion strains, locus YPR163C, strain tif3, active compounds read low 1.01 | S. cerevisiae deletion strains, locus YPR167C, strain met16, active compounds read low 1.01 | S. cerevisiae deletion strains, strain wtn01, active compounds read low 1.01 | S. cerevisiae strains, strain wild type, active compounds read low 1
